Assay outcomes as filed in PubChem BioAssay.
Mcl1 Bid PPI: disrupts binding of human Mcl-1 to Bid peptide; TR-FRET Mcl-1/Bid-Dy647 peptide binding, 1536-well; inhibition, % at 21.7 µM; AID 1021; hit rate 0.97% among 220,000;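 active = compounds that cut the binding signal by more than half at the single screening dose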;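 also: His-tagged Mcl-1 with europium anti-His antibody binding Bid BH3 peptide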
Target sequence (Q07820 whole entry, looked up): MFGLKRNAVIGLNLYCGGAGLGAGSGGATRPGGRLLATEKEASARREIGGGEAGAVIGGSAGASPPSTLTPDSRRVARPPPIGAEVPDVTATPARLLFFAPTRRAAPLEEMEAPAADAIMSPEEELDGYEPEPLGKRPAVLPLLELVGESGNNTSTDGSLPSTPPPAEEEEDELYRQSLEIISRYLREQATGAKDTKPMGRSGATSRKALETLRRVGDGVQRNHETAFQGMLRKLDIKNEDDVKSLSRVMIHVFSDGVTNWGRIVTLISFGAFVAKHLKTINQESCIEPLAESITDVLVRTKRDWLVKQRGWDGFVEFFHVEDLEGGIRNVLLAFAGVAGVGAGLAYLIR
GLD-1 RNA inh: GLD-1-TGE RNA interaction inhibition (C. elegans) | Q17339 | inhibition, % at 5.96 µM | hit rate 0.44% among 320,000 | AID 2280 | purified GLD-1 + fluorescein TGE RNA, fluorescence polarization;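 active = percent inhibition above a per-plate cutoff, the plate mean of test compounds plus 3 SD, cut at about 30% in these data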
Mcl-1 Bim block: human Bim-Mcl-1 interaction inhibition; Bead-based flow cytometry, Bim peptide-Mcl-1 binding; inhibition, % at 10 µM; hit rate 0.1% among 190,000; AID 1009; in the data active = inhibition above about 40%
MCL1 BIM primary: disrupts human MCL1 binding to BIM-BH3 peptide; hit rate 0.68% among 320,000; GST-MCL1 / FITC-Bim-BH3 fluorescence polarization; inhibition, % at 10.9 µM; AID 2057;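 active = inhibition above the mean inhibition of all tested compounds plus 3 SD, set per campaign, cut at about 40% in these data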;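 also: higher means more loss of mP so more displacement of Bim peptide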
Mcl1 Noxa PPI: disrupts binding of human Mcl-1 to Noxa peptide; Q07820; hit rate 1.5% among 220,000; AID 1022; inhibition, % at 21.7 µM; TR-FRET Mcl-1/Noxa peptide binding, 2 h;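 active = compounds that cut the protein-peptide binding signal by more than 50% relative to plate controls in a single-dose test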;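 also: His-tagged Mcl-1 with rhodamine Noxa BH3 peptide and terbium anti-His antibody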
BCLXL inh: inhibitors of human Bcl-xL; Q07817; GST-Bcl-xL / FITC-Bim BH3 peptide fluorescence polarization; inhibition, % at 10.9 µM; hit rate 0.7% among 320,000;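 active = inhibition above the mean of all tested compounds plus 3 SD, cutoff set per campaign, cut at about 30% in these data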;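 also: inhibitors lower millipolarization by displacing the labeled peptide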
Target sequence (Q07817 whole entry, looked up): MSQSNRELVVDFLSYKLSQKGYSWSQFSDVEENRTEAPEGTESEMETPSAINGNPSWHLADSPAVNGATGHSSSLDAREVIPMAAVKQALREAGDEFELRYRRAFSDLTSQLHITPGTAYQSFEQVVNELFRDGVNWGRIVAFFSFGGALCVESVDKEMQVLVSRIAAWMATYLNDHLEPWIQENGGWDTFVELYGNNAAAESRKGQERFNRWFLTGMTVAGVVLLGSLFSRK
A number is an active result; i = inactive; nt = no result shown. Rows were chosen to be rich in hits. Some 2.3% of all compounds tested hit in one or more screens of this group.

SMILES | Mcl1 Bid PPI | GLD-1 RNA inh | Mcl-1 Bim block | MCL1 BIM primary | Mcl1 Noxa PPI | BCLXL inh
O=C(NC1CC1)C1CCN(C2CCN(C(=O)/C=C/c3ccc(F)cc3)CC2)CC1 | i | i | i | i | i | i
COC(=O)c1ccc(-c2nc3cc(Cl)c(N)cc3s2)cc1 | 90.8 | i | i | i | i | i
CC(=O)N1c2ccc(Cl)cc2C2OCCC2C1c1ccco1 (stereo unspecified) | i | i | nt | i | i | i
COc1ccc(CCNC(=O)c2ccc(=O)[nH]n2)cc1OC | 100 | i | i | i | i | i
Cc1ccc(NC(=O)/C(C#N)=C/c2ccc(C)s2)c(C)c1 | i | i | i | 41 | i | 48
O=C(C1CCCN(Cc2ccccc2Br)C1)N1CCCCC1 (stereo unspecified) | 59 | i | i | i | i | i
CCCCC1=CC2=CC(=O)C(C)(OC(=O)CC)C(=O)C2=CN1CCN1CCOCC1 (stereo unspecified) | i | i | nt | i | i | 31
COc1cc(NC(=O)c2cccc(F)c2)ccc1NC(=O)c1cc2ccccc2o1 | nt | i | nt | i | nt | i
Cc1ccc(S(=O)(=O)Nc2csc(C)c2C(=O)O)cc1 | i | i | nt | i | 54.2 | i
COc1cc(C(=O)OCC(=O)NC2CCCC2)cc(OC)c1OC | nt | i | nt | i | nt | i
O=C(COC(=O)/C=C/c1ccccc1)NC1CCCCC1 | nt | i | nt | i | nt | i
Oc1ccc2ccccc2c1C1Nc2cccc3cccc(c23)N1 | i | i | i | i | 51 | i
N#C/C(=C\c1cccnc1)C(=O)Nc1ccc(C(=O)O)cc1 | i | i | i | i | i | i
CC(/C=N/NC(=O)Cc1cccs1)=C\c1ccco1 | i | i | i | i | i | i
COc1ccc(NS(=O)(=O)c2ccc(N3CCOCC3)c(N)c2)cc1 | nt | i | nt | i | nt | i
COc1ccc(S(=O)(=O)N2CCC(C(=O)N[C@H](C(=O)NC3CCCC3)C(C)C)CC2)cc1 | nt | i | nt | i | nt | i
Cc1ccc(NC(=O)C(c2ccccc2)c2ccccc2)c(O)c1 | nt | i | nt | i | nt | i
CCN=C1SC(C(=O)Nc2ccc(OC)cc2)CC(=O)N1CC (stereo unspecified) | i | i | i | i | 64 | i
O=C(O)CCC(CNS(=O)(=O)c1ccccc1)C(F)(F)F (stereo unspecified) | i | i | i | i | 69.7 | i
COc1ccccc1C(=O)OCc1c(-c2ccccc2)ncc2ccccc12 | nt | i | nt | nt | nt | nt
COc1ccc(N(Cc2cc3cc(OC)ccc3[nH]c2=O)C(=O)C2CCCO2)cc1 (stereo unspecified) | i | i | i | i | i | i
Cc1c2cnn(CC(=O)NCc3ccccn3)c(=O)c2c(C)n1Cc1ccccc1 | nt | i | nt | i | nt | i
CN1N=C(C(=O)N2CCCC(C(=O)c3cccc(C(F)(F)F)c3)C2)CCC1=O (stereo unspecified) | i | i | 48.0 | i | i | i
CCCCn1c(-c2ccc(Cl)cc2)nc2c(=O)n(C)c(=O)[nH]c21 | i | nt | i | nt | 76.0 | nt
O=C(NCCCc1ccccc1)c1cc(COc2ccc(F)cc2Cl)on1 | nt | i | nt | i | nt | 34.9
SMILES | Mcl1 Bid PPI | GLD-1 RNA inh | Mcl-1 Bim block | MCL1 BIM primary | Mcl1 Noxa PPI | BCLXL inh
O=C(O)c1ccc(N2C(=O)/C(=C/c3ccc(-c4ccc([N+](=O)[O-])cc4)o3)C=C2c2ccccc2)cc1 | 99.4 | i | i | i | 107.9 | i
O=c1oc2ccccc2c(O)c1CN1CCCCC1 | i | i | i | i | i | i
Cc1nnc(N2C(=O)C(O)=C(C(=O)c3ccco3)C2c2ccc(C(C)C)cc2)s1 (stereo unspecified) | i | 40.4 | i | i | i | 40.0
O=C(NC1CCCCC1)C(c1ccco1)N(C(=O)c1csnn1)c1cccc(Cl)c1 (stereo unspecified) | nt | i | nt | i | nt | i
COc1ccc(CCNc2nc(-c3sc(C)nc3C)cs2)cc1OC | 73 | i | i | i | 60 | i
CC(C)CN(C(=O)COC(=O)c1ccc2c(c1)OCO2)c1c(N)n(Cc2ccccc2)c(=O)[nH]c1=O | nt | i | nt | i | nt | i
Cn1cc(C(=O)N/N=C/c2ccc([N+](=O)[O-])cc2)c2ccccc21 | i | i | nt | i | 75 | i
Cc1nc(COC(=O)c2cc(O)c3ccccc3c2O)cs1 | 94 | nt | i | nt | 104 | nt
Cc1ccccc1NS(=O)(=O)c1cc(C(=O)N2CCCC2)ccc1Cl | nt | i | nt | i | nt | i
CN(Cc1nc2ccccc2c(=O)[nH]1)C(=O)C1CC(=O)N(c2cccc3ccccc23)C1 (stereo unspecified) | nt | i | nt | nt | nt | nt
COc1ccc(C(=O)NC(=S)SCC(=O)O)cc1 | i | i | nt | i | i | i
O=C(O)Cn1nc2ccccc2n1 | i | i | i | i | i | i
CCOc1cccc(C(=O)Nc2ccc3ccccc3c2)c1 | nt | i | nt | i | nt | i
CCN1CCCc2cc(CN(CCN3CCOCC3)C(=S)Nc3cccc(OC)c3)ccc21 | i | i | i | i | 60.3 | i
CCOC(=O)C1CCCN(Cc2cccs2)C1 (stereo unspecified) | 55 | i | i | i | i | i
COc1ccc(/C=C2\SC(=O)N(CCC(=O)Nc3ccc(S(=O)(=O)Nc4nccs4)cc3)C2=O)cc1 | i | i | i | i | 93.2 | i
O=C(Nc1ccc2c(c1)nc1n2CCSC1)c1ccco1 | i | i | i | i | 60 | i
COC(=O)CCC(=O)OC1(C)C(=O)C2=CN(c3ccc(OC)cc3)C(c3ccc(OC)cc3)=CC2=C(Br)C1=O (stereo unspecified) | nt | i | nt | i | nt | i
COc1ccc2[nH]c(=O)c(CNc3cccc(C)c3)cc2c1 | i | i | i | i | 51 | i
CC(C(=O)O)n1nc2ccccc2n1 (stereo unspecified) | 71 | i | i | i | i | i
COc1ccc(/C=N/NC(=O)c2cccc([N+](=O)[O-])c2)cc1O | i | i | i | i | i | i
CCOc1ccccc1NC(=O)CSc1nnc2ccc(-c3cccnc3)nn12 | i | i | 40.0 | i | i | i
COc1ccc(-c2ncc3ccccn23)cc1OC | 51 | i | i | i | i | i
CCCNC(=O)c1ccccc1NC(=O)Cc1ccc(OC)c(S(=O)(=O)N2CCOCC2)c1 | nt | i | nt | i | nt | i
CC(/C=C1\SC(=S)N(NC(=O)c2ccccc2C)C1=O)=C\c1ccccc1 | i | i | i | i | i | i
Cc1cc(C)cc(N(C(C)C(=O)N2CCOCC2)S(C)(=O)=O)c1 (stereo unspecified) | 52.9 | i | i | i | i | i
Cc1nc2nc[nH]n2c(=O)c1NS(=O)(=O)c1ccc(F)cc1 | i | i | i | i | i | i
CSC1=NSC2=NC(=O)/C(=C\c3coc4ccccc4c3=O)C(=N)N12 | i | i | i | i | i | i
O=C(Nc1c2c(nn1-c1ccccc1)CS(=O)(=O)C2)c1cc2ccccc2o1 | nt | i | nt | i | nt | i
O=C(CSc1nc2ccsc2c(=O)n1Cc1ccc(C(=O)O)cc1)NCC1CCCO1 (stereo unspecified) | i | i | 73 | i | i | i
